The results in this text go back to ChEMBL document CHEMBL1961873, “Compounds: GSK PKIS; Assays: Nanosyn kinase panel” (2012).

The structures appear in SMILES notation.
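Note: reported value is a mean of the inhibition readings.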

In this test the target is Tyrosine-protein kinase Srms (Homo sapiens) (UniProt Q9H3Y6). To be noted: at 0.1 µM.
Tyrosine-protein kinase Srms (Homo sapiens), sequence (Q9H3Y6 whole entry): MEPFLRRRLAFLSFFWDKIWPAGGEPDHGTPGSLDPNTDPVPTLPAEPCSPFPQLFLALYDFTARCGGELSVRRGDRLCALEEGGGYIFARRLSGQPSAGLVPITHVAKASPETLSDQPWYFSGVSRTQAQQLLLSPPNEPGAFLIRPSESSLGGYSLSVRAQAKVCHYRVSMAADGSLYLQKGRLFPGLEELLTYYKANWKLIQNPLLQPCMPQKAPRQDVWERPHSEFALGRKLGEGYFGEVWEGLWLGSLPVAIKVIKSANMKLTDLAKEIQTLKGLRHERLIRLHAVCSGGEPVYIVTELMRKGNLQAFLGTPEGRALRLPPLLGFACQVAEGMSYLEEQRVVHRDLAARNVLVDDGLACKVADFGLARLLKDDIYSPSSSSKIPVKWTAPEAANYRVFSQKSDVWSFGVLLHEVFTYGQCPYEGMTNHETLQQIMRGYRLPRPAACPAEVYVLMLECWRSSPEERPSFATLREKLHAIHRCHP
As a reminder, the inhibition is the drop in the measured response relative to a control, in per cent. In the case of `[O-][S+]1CCN(Cc2ccc(-c3ccc4ncnc(Nc5ccc(OCc6ccccc6)c(Cl)c5)c4c3)o2)CC1`, the inhibition is -2.27%. `C[C@@H](Oc1cc(-n2cnc3ccc(OCC4CCN(C)CC4)cc32)sc1C(N)=O)c1ccccc1C(F)(F)F`: the inhibition stood at 1.72%. As for `O=S(=O)(CCOCc1ccc(-c2ccc3ncnc(Nc4ccc(OCc5cccc(F)c5)c(Cl)c4)c3c2)o1)c1ccccc1`, the figure is -1.31%; as for `CCn1c(-c2nonc2N)nc2ccc(F)cc21`, -2.63%. For `CC(C)c1ccc(Nc2nccc(-c3cnn4ncccc34)n2)cc1` the value was 1.68%.

As to `CN(c1ccc(NC(=O)Nc2ccc(OC(F)(F)F)cc2)cc1)c1ccnc(Nc2cccc(S(N)(=O)=O)c2)n1`, the inhibition was 0.09%. For `NS(=O)(=O)c1ccc(N/N=C2\C(=O)Nc3ccc(Cl)cc32)cc1` the value was 0.76%. For the compound `COc1cccc(-n2ncc3c(N/N=C/c4ccc(S(C)(=O)=O)cc4)ncnc32)c1`, the inhibition came out at 4.95%. For `CC(C)c1ccc2c(c1)NC(=O)/C2=N/Nc1ccc(S(N)(=O)=O)cc1` the value was 0.59%. As for `Cc1cc(Cl)cc2c1NC(=O)C2=NNc1ccc(S(N)(=O)=O)cc1`, the figure is -1.17%; as for `c1ccc(Cc2nc3ccc(Nc4ncnc5ccccc45)cc3[nH]2)cc1`, -1.79%; as for `N#Cc1c(NC(=O)c2ccccc2F)sc2c1CCCC2`, 2.55%. For `CN(C)c1cc2c(Nc3ccc4c(cnn4Cc4ccccc4)c3)ncnc2cn1` the value was -0.2%; for `Nc1nccc(-c2c(-c3ccc(F)cc3)ncn2CCCN2CCOCC2)n1`, -1.41%. Regarding `Cc1ccc(NC(=O)CC2CC2)cc1-c1ccc(C(=O)NCC2CC2)cc1`, the inhibition came to 0.3%. As for `CCn1c(-c2nonc2N)nc2c(C#CC(C)(C)O)nc(OCCNC)cc21`, the figure is -1.55%.
